# Bioassay records deposited in PubChem by National Center for Advancing Translational Sciences (NCATS).
# WRN inhibitor = blocks human WRN helicase | Q14191 | WRN helicase unwinding, fluorescent forked duplex, kinetic | Potency, µM (top dose mostly 114 µM), inactives show top-dose activity change, negative = inhibition, actives largely listed as inhibitors | hit rate 0.46% among 360,000; further: on the % scale 0 is the no-effect control and ±100 the full control effect; nearly all actives have a fitted effect of over 55% in size
#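 Enzyme (20 nM final) and test compound sit together 15 min at room temperature before substrate addition. Substrate is a single-forked duplex oligonucleotide (100 nM) labelled with fluorophore and quencher, with 2 mM ATP; helicase unwinding raises red fluorescence, read kinetically.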
# POLB inh = blocks human DNA polymerase beta activity; P06746; Pol beta primer extension/strand displacement, fluorescence kinetic; Potency, µM (series often up to 114 µM), inactives show top-dose activity change, negative = inhibition, most hits filed as inhibitors; hit rate 1.3% among 340,000; further: on the % scale 0 is the no-effect control and ±100 the full control effect
#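 Pol beta (10 nM) was preincubated with compound for 15 min at room temperature. The reaction was then started with 50 nM substrate and read immediately and after a further 10 min at room temperature.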
# POLI inh = blocks human DNA polymerase iota activity | Potency, µM (highest dose often 115 µM), inactives show at the top dose activity, negative = inhibition, usual class: inhibitors | hit rate 1% among 390,000 | Pol iota fluorescent replication assay, 10 min | AID 588590
#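 Fluorescent replication assay read twice, at 0 min and 10 min after adding 50 nM (final) substrate. Enzyme (10 nM) and compounds were first incubated 15 min at room temperature; enzyme-free buffer wells were negative controls.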
# Pol kappa inh = blocks human DNA polymerase kappa activity | hit rate 0.53% among 400,000 | Potency, µM (top dose mostly 107 µM), for the others: at the top dose activity, negative = inhibition, actives largely listed as inhibitors | Q9UBT6 | purified Pol kappa, fluorescent DNA synthesis assay, 10 min; further: on the % scale 0 is the no-effect control and ±100 the full control effect
#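 50 nM final substrate added after 15 min RT preincubation of 10 nM Pol kappa with compound; fluorescence read at 0 and 10 min.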
# POLH inh = inhibitors of human DNA polymerase eta | Q9Y253 | hit rate 1.2% among 390,000 | recombinant Pol eta, fluorescent DNA replication assay | AID 588591 | Potency, µM (series often up to 114 µM), without a hit: top-dose activity change, negative = inhibition, hits mostly inhibitors; further: on the % scale 0 is the no-effect control and ±100 the full control effect
#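 Fluorescent replication assay: 50 nM final substrate added after a 15 min room-temperature compound preincubation with 10 nM enzyme. Signal taken at 0 min and again at 10 min.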
# FEN1 inh = blocks human flap endonuclease 1. Recombinant FEN1 flap cleavage, fluorescence, 15 min. Potency, µM (series often up to 114 µM), inactives show top-dose activity change, negative = inhibition, most hits filed as inhibitors. hit rate 0.35% among 390,000; further: on the % scale 0 is the no-effect control and ±100 the full control effect; nearly all actives have a fitted effect of over 65% in size
# Target sequence (P39748 whole entry, looked up): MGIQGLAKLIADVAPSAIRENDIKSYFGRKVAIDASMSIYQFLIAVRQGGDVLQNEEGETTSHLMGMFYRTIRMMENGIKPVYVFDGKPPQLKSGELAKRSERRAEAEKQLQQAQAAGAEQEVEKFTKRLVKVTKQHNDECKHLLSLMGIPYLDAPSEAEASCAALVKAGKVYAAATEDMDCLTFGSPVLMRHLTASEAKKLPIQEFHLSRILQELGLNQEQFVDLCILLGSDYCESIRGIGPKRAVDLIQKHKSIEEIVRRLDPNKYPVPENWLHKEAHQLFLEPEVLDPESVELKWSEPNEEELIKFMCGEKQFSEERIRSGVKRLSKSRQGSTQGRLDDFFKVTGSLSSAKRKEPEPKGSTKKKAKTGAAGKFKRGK
#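 Nuclease activity of 10 nM FEN1 was measured after 15 min of room-temperature exposure to titrated compounds, by adding 50 nM flap substrate and reading plates at 0 and 15 min.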
# The depositor's hits bear a star; ? = inconclusive; . = not tested or not shown; [ ] = dose if it differs, or a comment. Hits are enriched below; roughly 2.4% of the tested compounds scored in any of these assays. The call rests on the fitted dose curve; in most records, active means well fitted curve in the direction sought with a large enough effect; inconclusive means small, poorly fitted or top-dose-only effect, or another doubt; inactive means no such curve, though single readings can be large; an effect the other way counts as inactive or inconclusive. Potency means the concentration at half of the fitted maximal effect.
SMILES,WRN inhibitor,POLB inh,POLI inh,Pol kappa inh,POLH inh,FEN1 inh
O=c1cc(-c2ccccc2)oc2cc(O)cc(O)c12,6%,.,14%,-5%,9%,-7%
C[N+](C)(C)c1ccc(/C=C/c2ccnc3ccccc23)cc1,.,.,31%,-41%,.,45µM*
c1cncc(CNc2ncnc3ccc(-c4ccoc4)cc23)c1,.,.,31%,?,-4%,-1%
CCOc1ccccc1CNc1ccc(O)cc1,-23%,3%,7.1µM*,-15%,50µM*,-10%
O=S(=O)(c1ccc(Br)cc1)c1nnn2c1nc(NCCc1ccccc1)c1sccc12,.,-13%,30%,-7%,-14%,17%
O=C(O)c1ccc(OC2CSC2)cc1,-12%,6%,?,-2%,20µM*,-2%
Cc1cccc(NC(=O)NNC(=O)c2cc3ccccc3cc2O)c1C,-17%[11.6 µM],35µM*,50µM*,?,-26%,2%
Cc1cccn2c(=O)c3cc(C(=O)NC(C)(C)C)n(C)c3nc12,.,-13%,10%,-2%,-18%,2%
Cc1[nH]nc2c1C(c1ccc(F)cc1)C(C#N)=C(N)O2 (stereo unspecified),-3%,-29%,8%,-3%,-6%,3%
Cc1ccc(/C=c2\sc3nc(-c4ccccc4Br)nn3c2=O)o1,?,14µM*,?,20µM*,10µM*,?
CCOc1ccc(-c2ccc(/C=C3/C(=N)N4C=CSC4=NC3=O)o2)c([N+](=O)[O-])c1,-19%,0%,-1%,-8%,?,-2%
COc1ccc2c(c1)OC/C(=C/c1ccc(O)c(O)c1)C2=O,.,.,.,-9%[60.1 µM],.,.
Cc1ccc(C)c(OCCn2ccnc2)c1,-24%,10µM*,40µM*,79µM*,32µM*,-16%
CN(C)c1ccc(/C=C/c2ccnc3ccc4ccccc4c23)cc1,.,.,?,28µM*,.,11µM*
O=C(C[n+]1cccc2cc(Cl)ccc21)c1ccc2c(c1)CCCC2,.,.,-2%,-8%,.,13%
COc1cc(/C=C2/C(=O)NN(c3ccccc3)C2=O)cc(Br)c1O,-13%,4%,-29%,-25%,-4%,-22%
CC(C)C(=O)Nc1ccc(/C=C2\C=Cc3ccccc32)cc1,.,.,23%,-11%,.,-7%
c1ccc(SSc2ccccn2)nc1,22µM*,.,?,-11%,-4%,?
CC(C)Cn1c(SCc2nnc(-c3cccs3)o2)nc(O)cc1=O,-7%[57.1 µM],-6%,25µM*,-42%,?,-2%
CC1CCN2c3cc(Cl)ccc3CC3(C(=O)OC(C)(C)OC3=O)C2C1 (stereo unspecified),.,.,?,-12%,.,-6%
CCOc1ccccc1C(O)C1=CC(=O)c2ccccc2C1=O (stereo unspecified),?,.,6.3µM*,?,3.2µM*,-11%
O=C1CCCC(O)=C1N=Nc1c(Cl)cc(C(F)(F)F)cc1Cl,79µM*,?,79µM*,?,-17%,-25%
Cc1ccc(S(=O)(=O)NN2C(=O)/C(=C/c3cccs3)SC2=S)cc1,-7%,0%,-10%,-12%,-3%,-2%
COc1ccc(NS(=O)(=O)c2ccc(OC)c(N(C)S(=O)(=O)c3ccc(Cl)cc3)c2)cc1,-17%,-17%,89µM*,-14%,-20%,-13%
